Results published in PubChem BioAssay (NCATS).
Results filed as inconclusive are left out. Values without a mark were called inactive. Calls of active or inactive are those of the source. Unless noted, calls follow the shape of the full dose curve.

Assays:
[1] = Cell Viability - BJ (AID 421); details: BJ fibroblast viability, qHTS;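 also: cells exposed to compound for 40 hours at 37 °C before readout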
Method in brief: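 Quantitative HTS: ATP depletion in BJ cells after 40 hr compound exposure in complete culture medium, detected with CellTiter-Glo; AC50 from standard Hill fits.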

[2] = Cell Viability - Jurkat (AID 426;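 active = dose-dependent loss of cell ATP signal giving a full or clear fitted curve, ranked by lower potency value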); details: qHTS
Method in brief: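 qHTS, 1536-well; Jurkat E6-1, 5000 cells/well, complete medium; cpd 40 hr, 37 °C; CellTiter-Glo 20 min RT; luminescence. AC50 by Hill fit.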

[3] = Cell Viability - Hek293 (AID 427;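 active = compounds whose dose-response curve shows a full or clear partial loss of cell viability, called from curve shape rather than a numeric limit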;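 also: cells exposed to compound for 40 hours at 37 °C before reading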); details: qHTS
Method in brief: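 AC50 values derive from Hill-modelled concentration-response of ATP-based luminescence, normalized between DMSO-only and 100 uM tamoxifen controls. Cells were exposed in complete culture medium for 40 hr at 37 °C before detection.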

[4] = Cell Viability - MRC5 (AID 434); details: MRC5 lung fibroblast viability, qHTS;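 also: potency reflects cytotoxicity seen as loss of intracellular ATP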
Method in brief: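 MRC5 normal human lung fibroblasts, 1500 cells/well, exposed to compound for 40 hr at 37 C. Cellular ATP was read by CellTiter-Glo luminescence; data normalized to DMSO and 100 uM tamoxifen, with AC50 from Hill fits.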

[5] = Cell Viability - HepG2 (AID 433); details: qHTS;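 also: potency for ATP loss meaning cytotoxicity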
Method in brief: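 ATP luminescence (CellTiter-Glo) after 40 h compound exposure, 37 °C, HepG2, 1500 cells/well, complete medium. Normalized: DMSO = basal, 100 uM tamoxifen = 100% inhibition. AC50 via standard Hill equation.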

[6] = Cell Viability - SK-N-SH (AID 435); details: SK-N-SH neuroblastoma cell viability qHTS
Method in brief: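 CellTiter-Glo ATP luminescence, 20 min RT read; cells pre-plated 5 hr, compound 40 hr at 37 °C, 1500 cells/well, complete medium. Normalized DMSO = 0, 100 uM tamoxifen = 100% inhibition; Hill-fit AC50.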

[7] = target: Cytochrome P450 1A2 (Homo sapiens) (UniProt P05177); experiment: p450-cyp1a2 (AID 410); details: recombinant CYP1A2, luciferin-ME demethylation, luminescence; series mostly up to 57 µM
Method in brief: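 Luminescent readout of luciferin formed from Luciferin-ME by human CYP1A2; data normalized against complete inhibition by 57 uM furafylline. Enzyme 20nM, substrate 100uM at Km, 100mM KPO4 buffer, 60 min reaction at room temperature.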
Potency is read from the fitted curve at half-maximal effect.

Cytochrome P450 1A2 (Homo sapiens), sequence (P05177 whole entry, looked up): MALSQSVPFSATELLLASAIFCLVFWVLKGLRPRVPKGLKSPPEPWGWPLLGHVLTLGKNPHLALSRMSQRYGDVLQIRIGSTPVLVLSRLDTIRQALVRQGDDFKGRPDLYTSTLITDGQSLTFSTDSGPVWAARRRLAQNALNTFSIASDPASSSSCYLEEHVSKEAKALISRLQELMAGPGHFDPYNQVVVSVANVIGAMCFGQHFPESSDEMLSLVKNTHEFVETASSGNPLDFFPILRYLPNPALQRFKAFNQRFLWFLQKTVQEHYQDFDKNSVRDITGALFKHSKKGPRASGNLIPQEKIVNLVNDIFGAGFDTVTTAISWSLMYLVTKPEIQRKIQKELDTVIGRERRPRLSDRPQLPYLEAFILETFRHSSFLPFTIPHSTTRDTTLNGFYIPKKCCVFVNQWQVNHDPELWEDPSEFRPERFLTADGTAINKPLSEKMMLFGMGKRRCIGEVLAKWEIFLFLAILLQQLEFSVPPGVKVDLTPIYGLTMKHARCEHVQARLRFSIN

Row | SMILES | Potency [1] | Potency [2] | Potency [3] | Potency [4] | Potency [5] | Potency [6] | Potency [7]
1 | Nc1ccc(Cl)cc1N | > 92 µM | 4.05 µM (active) | > 92 µM | > 92 µM | – | – | –
2 | COc1ccc(C(c2ccc(OC)cc2)C(Cl)(Cl)Cl)cc1 | > 92 µM | – | – | > 92 µM | > 92 µM | > 92 µM | –
3 | COc1ccc(C(=O)c2c(C)n(CCN3CCOCC3)c3cc(I)ccc23)cc1 | – | – | – | – | – | – | 15.8 µM (active)
4 | Nc1ccc([N+](=O)[O-])cc1 | > 92 µM | > 92 µM | > 92 µM | > 92 µM | > 92 µM | > 92 µM | –
5 | Cc1cc(O)ccc1Cl | > 92 µM | > 92 µM | > 92 µM | > 92 µM | > 92 µM | > 92 µM | –
6 | O=S(=O)(c1ccc(Cl)cc1)c1ccc(Cl)cc1 | > 92 µM | > 92 µM | > 92 µM | > 92 µM | > 92 µM | > 92 µM | –
7 | CCOCCOC(C)=O | > 92 µM | > 92 µM | > 92 µM | > 92 µM | > 92 µM | > 92 µM | –
8 | O=[N+]([O-])c1c2ccccc2cc2ccccc12 | > 92 µM | > 92 µM | > 92 µM | > 92 µM | > 92 µM | > 92 µM | –
